This passage reports binding signal results from article PMC7862700, “An all-to-all approach to the identification of sequence-specific readers for epigenetic DNA modifications on cytosine”.

Assay in all cases: DAPPL (digital affinity profiling via proximity ligation, sequencing); 10 mM Tris-HCl pH 7.5, 50 mM NaCl, 1 mM DTT, 4% glycerol, room temperature, 30 min; GST-TFs on glutathione beads, 16-mer random dsDNA library, 0.1% formaldehyde crosslink after washing; high values mean tight binding
Conditions in all cases: protein: recombinant; tags: N-terminal GST; dsDNA, one strand shown

In one experiment the target is T1, FLI1 (Homo sapiens, UniProt Q01543 1-452).
T1 sequence: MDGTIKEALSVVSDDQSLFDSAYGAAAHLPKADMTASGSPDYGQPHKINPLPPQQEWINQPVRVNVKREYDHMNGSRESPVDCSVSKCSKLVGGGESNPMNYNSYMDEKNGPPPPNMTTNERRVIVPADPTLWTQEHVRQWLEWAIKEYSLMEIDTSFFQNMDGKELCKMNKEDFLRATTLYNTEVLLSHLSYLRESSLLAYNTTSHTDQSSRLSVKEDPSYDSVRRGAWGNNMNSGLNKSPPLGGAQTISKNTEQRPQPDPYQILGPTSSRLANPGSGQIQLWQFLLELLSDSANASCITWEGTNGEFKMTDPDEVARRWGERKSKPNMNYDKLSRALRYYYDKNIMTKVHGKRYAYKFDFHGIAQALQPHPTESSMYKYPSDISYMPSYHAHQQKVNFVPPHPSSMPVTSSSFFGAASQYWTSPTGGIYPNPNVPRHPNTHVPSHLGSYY
An outline of the steps:
(§1)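 The binding signal reported is, for every hexamer, its read frequency for a factor over its read frequency for the tag-only sample. Reads came from pools of yeast-expressed, GST-fused human transcription factors on glutathione beads, barcoded with DNA and mixed with that sample, which were incubated with 200 nmole of a random double-stranded 16-mer DNA library in Tris/NaCl/DTT/glycerol buffer at room temperature for 30 min. After washing, the pools were crosslinked with 0.1% formaldehyde, proximity-ligated with BsaI/T4 ligase for 1 h at 37 °C, PCR-amplified and sequenced on an Illumina NextSeq500.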

In the next experiment the target is T2, ELK1 (Homo sapiens, UniProt P19419 1-428).
T2 sequence: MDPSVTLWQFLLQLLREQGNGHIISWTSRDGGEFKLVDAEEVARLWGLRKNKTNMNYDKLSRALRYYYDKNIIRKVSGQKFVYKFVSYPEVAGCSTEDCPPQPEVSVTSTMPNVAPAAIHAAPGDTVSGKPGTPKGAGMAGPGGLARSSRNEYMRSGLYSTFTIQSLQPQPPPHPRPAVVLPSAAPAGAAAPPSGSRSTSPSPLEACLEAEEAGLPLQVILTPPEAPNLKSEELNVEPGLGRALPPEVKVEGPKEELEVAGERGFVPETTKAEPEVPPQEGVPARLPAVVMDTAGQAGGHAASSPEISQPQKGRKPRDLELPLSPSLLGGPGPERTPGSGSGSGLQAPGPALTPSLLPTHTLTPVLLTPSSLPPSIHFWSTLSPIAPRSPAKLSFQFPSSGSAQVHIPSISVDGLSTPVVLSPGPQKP
An outline of the steps: as §1

Another experiment concerns the target T3, GABPA (Homo sapiens, UniProt Q06546 1-454).
T3 sequence: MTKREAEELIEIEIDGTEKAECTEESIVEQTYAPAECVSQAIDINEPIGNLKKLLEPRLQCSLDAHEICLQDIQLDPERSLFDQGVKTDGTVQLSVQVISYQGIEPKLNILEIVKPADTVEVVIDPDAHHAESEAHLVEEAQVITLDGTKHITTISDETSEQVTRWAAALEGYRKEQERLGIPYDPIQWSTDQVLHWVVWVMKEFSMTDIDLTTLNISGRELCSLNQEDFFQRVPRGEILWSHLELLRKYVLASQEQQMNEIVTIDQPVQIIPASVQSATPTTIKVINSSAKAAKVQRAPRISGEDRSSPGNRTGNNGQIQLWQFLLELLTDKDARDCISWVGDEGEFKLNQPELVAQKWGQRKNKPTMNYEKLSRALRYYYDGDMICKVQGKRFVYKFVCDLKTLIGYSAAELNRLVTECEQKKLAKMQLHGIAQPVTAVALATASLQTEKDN
An outline of the steps:
as §1

A further experiment deals with T4, ERG (Homo sapiens, UniProt P11308 1-479).
T4 sequence: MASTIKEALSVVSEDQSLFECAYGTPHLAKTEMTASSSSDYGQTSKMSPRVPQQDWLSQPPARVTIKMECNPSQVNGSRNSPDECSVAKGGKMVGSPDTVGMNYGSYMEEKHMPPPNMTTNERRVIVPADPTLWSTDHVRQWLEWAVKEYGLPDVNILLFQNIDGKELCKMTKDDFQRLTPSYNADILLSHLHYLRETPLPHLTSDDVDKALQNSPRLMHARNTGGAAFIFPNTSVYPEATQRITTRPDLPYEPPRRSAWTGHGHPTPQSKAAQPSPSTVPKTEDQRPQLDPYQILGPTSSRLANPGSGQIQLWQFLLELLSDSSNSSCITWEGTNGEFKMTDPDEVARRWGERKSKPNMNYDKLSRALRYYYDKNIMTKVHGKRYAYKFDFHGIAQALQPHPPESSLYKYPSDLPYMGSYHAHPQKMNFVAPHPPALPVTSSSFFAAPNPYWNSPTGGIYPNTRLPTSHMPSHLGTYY
An outline of the steps: as §1

In another experiment the target is ELF1 (Homo sapiens, UniProt P32519 1-619). An outline of the steps:
as §1

A further experiment addresses T5, EHF (Homo sapiens, UniProt Q9NZC4 1-300).
T5 sequence: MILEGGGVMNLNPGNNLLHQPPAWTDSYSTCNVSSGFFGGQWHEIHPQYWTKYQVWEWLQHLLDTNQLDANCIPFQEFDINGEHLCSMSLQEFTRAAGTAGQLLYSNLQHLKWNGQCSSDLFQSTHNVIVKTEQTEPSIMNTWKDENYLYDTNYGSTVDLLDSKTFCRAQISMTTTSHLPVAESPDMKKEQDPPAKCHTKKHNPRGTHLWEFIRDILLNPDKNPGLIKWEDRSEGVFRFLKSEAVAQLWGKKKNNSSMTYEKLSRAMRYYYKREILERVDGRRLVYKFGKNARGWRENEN
An outline of the steps: as §1

In the next experiment the target is SPI1 (Homo sapiens, UniProt P17947 1-270). An outline of the steps: as §1
The target in the next experiment is SPIB (Homo sapiens, UniProt Q01892 1-262). An outline of the steps:
as §1

For another experiment, the target named is T6, ELK3 (Homo sapiens, UniProt P41970 1-407).
T6 sequence: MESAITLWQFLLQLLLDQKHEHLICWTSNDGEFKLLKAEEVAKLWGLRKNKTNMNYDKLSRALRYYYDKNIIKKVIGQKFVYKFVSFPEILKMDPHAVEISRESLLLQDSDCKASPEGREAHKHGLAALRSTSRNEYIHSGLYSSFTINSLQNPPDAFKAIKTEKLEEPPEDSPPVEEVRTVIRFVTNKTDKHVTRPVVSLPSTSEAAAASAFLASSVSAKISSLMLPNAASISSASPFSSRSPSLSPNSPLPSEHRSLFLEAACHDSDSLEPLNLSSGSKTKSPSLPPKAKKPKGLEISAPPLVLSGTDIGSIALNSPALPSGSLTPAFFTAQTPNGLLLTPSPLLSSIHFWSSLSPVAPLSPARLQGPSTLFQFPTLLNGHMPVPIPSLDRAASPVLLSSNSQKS
An outline of the steps: as §1

A further experiment addresses T7, FEV (Homo sapiens, UniProt Q99581 1-238).
T7 sequence: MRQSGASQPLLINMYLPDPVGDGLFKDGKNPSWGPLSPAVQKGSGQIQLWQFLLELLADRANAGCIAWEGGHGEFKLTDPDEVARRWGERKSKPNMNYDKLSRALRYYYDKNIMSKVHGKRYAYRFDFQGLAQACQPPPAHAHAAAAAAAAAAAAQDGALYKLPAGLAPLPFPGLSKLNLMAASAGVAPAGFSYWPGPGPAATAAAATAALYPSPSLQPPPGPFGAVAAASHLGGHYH
An outline of the steps: as §1

The target in the next experiment is ETV5 (Homo sapiens, UniProt P41161 1-510). An outline of the steps: as §1
Sequence of ETV5 (P41161 whole entry): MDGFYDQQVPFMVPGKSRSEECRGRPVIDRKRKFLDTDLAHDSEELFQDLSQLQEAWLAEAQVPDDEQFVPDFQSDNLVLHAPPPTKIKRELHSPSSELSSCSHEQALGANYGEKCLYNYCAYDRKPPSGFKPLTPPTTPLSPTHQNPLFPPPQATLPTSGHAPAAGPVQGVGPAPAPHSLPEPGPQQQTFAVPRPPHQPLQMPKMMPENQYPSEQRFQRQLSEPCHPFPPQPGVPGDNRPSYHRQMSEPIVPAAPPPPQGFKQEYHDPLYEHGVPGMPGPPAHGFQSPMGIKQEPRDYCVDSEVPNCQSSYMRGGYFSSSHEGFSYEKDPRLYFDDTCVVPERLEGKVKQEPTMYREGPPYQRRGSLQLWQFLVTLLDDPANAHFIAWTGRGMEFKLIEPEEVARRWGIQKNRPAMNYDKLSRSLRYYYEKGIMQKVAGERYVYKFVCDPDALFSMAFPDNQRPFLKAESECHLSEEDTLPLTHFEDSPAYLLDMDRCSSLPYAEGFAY
The target in another experiment is T8, SPIC (Homo sapiens, UniProt Q8N5J4 1-248).
T8 sequence: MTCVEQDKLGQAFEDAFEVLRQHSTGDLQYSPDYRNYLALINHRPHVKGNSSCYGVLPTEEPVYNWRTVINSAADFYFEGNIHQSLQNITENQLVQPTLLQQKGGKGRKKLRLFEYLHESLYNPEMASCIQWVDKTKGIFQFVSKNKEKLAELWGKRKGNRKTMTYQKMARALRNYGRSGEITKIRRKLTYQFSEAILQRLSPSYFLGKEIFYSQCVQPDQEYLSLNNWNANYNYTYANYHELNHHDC
An outline of the steps:
as §1

Another experiment concerns the target ELF4 (Homo sapiens, UniProt Q99607 1-663). An outline of the steps: as §1
A further experiment concerns the target T9, ELK4 (Homo sapiens, UniProt P28324-2 1-405).
T9 sequence: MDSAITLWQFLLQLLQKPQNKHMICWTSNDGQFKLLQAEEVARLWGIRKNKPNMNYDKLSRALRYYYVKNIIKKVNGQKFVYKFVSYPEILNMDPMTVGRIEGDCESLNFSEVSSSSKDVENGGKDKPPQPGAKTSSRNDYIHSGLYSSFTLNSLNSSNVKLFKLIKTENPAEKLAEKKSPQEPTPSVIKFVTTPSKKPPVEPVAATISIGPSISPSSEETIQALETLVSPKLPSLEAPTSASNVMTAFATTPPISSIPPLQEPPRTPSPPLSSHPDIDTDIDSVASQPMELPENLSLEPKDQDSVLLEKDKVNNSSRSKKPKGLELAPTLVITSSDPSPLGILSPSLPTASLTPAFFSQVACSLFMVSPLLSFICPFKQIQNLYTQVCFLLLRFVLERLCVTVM
An outline of the steps:
as §1

The target in another experiment is T10, ETV2 (Homo sapiens, UniProt O00321 1-342).
T10 sequence: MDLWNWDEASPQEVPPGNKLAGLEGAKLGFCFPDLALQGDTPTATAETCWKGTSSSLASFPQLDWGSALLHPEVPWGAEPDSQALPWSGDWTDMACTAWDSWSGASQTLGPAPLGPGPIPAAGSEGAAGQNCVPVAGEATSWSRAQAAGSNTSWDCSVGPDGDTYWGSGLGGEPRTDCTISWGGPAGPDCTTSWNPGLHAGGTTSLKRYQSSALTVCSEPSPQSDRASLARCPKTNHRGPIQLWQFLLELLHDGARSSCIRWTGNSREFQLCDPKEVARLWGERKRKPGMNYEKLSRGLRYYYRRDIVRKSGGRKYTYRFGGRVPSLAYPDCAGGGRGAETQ
An outline of the steps:
as §1

For the next experiment, the target named is T11, ELF3 (Homo sapiens, UniProt P78545 1-371).
T11 sequence: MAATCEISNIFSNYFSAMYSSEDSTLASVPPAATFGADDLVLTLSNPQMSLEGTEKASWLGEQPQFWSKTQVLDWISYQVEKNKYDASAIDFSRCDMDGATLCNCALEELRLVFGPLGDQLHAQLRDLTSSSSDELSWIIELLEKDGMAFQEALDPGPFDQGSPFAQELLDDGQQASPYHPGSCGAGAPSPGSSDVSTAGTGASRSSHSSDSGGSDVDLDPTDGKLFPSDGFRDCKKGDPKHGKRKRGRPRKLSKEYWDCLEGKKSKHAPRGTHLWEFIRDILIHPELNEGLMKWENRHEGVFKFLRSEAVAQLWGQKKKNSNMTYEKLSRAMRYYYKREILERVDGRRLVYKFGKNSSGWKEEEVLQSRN
An outline of the steps: as §1

The next experiment deals with ETV1 (Homo sapiens, UniProt P50549 1-477). An outline of the steps:
as §1

Another experiment addresses CRX (Homo sapiens, UniProt O43186 1-299). An outline of the steps: as §1

Sequence of SPIB (Q01892 whole entry): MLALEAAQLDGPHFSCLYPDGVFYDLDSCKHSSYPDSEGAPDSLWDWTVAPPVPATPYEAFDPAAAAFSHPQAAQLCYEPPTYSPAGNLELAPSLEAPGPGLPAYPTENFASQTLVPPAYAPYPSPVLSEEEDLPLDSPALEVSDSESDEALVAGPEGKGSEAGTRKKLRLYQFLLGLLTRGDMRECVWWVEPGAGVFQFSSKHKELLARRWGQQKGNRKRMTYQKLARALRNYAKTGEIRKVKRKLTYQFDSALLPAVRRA
Sequence of ELF1 (P32519 whole entry): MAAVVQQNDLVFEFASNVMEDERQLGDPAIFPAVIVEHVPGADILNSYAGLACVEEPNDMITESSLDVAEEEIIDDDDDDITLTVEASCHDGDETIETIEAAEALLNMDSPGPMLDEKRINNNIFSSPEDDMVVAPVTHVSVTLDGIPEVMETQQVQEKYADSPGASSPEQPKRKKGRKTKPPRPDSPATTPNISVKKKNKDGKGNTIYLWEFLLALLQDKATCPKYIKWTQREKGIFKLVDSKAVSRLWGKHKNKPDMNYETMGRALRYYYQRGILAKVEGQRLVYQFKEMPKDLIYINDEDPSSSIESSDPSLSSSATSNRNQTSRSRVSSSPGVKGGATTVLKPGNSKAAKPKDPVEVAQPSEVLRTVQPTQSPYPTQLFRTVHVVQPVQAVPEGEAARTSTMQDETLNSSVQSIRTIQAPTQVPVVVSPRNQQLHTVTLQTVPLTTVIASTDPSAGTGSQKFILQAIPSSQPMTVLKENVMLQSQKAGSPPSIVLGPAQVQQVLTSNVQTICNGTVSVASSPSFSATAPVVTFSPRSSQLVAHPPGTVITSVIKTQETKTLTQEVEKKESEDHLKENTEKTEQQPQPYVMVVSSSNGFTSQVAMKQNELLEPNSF
Sequence of ELF4 (Q99607 whole entry): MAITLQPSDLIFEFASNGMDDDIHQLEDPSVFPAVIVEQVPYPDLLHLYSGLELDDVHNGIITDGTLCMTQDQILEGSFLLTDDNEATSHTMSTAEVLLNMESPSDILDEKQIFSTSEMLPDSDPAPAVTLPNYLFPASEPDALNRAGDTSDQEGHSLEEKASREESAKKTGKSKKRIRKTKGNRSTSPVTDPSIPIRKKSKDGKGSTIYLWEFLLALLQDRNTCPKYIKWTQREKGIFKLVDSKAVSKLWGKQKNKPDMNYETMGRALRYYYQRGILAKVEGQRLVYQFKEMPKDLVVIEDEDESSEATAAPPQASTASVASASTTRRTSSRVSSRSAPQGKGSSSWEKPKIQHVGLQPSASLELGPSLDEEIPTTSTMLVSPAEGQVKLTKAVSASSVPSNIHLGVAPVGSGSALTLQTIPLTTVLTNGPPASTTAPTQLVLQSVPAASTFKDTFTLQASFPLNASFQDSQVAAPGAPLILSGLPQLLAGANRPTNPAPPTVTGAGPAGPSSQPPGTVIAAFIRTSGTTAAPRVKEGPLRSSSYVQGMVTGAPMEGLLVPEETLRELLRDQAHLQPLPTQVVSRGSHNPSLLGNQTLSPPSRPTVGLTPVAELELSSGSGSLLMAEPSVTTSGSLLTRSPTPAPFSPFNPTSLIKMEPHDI
Sequence of ETV1 (P50549 whole entry): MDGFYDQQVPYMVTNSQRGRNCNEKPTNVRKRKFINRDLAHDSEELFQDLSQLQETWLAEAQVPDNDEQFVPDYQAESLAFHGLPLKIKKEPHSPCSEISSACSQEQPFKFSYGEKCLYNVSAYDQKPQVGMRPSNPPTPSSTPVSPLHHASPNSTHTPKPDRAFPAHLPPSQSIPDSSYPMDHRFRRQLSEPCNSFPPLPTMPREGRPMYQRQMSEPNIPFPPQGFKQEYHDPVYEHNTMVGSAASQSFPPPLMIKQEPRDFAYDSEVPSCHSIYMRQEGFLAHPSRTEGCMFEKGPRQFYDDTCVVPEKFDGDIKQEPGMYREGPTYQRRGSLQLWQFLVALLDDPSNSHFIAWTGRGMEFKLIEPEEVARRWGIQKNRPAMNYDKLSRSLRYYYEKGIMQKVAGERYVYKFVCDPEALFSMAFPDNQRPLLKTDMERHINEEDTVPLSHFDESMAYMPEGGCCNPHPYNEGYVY
Sequence of CRX (O43186 whole entry): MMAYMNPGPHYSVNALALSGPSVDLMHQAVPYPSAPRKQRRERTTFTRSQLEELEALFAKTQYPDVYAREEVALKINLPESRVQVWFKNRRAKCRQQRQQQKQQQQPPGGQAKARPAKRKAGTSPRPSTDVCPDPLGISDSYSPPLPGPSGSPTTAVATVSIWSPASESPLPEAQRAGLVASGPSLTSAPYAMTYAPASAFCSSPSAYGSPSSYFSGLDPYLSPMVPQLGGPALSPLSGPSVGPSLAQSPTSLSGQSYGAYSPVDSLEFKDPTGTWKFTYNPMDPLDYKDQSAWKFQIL

For the sequence ACCAAC, the binding signal is 1.19 fold enrichment (6-mer frequency, TF over GST control) with FLI1; 1.36 fold enrichment (6-mer frequency, TF over GST control) with ELK1; 1.23 fold enrichment (6-mer frequency, TF over GST control) with GABPA; 1.15 fold enrichment (6-mer frequency, TF over GST control) in the experiment with ERG; 1.24 fold enrichment (6-mer frequency, TF over GST control) with ELF1; 1.18 fold enrichment (6-mer frequency, TF over GST control) in the experiment with EHF. Further, the binding signal with SPI1 was 1.19 fold enrichment (6-mer frequency, TF over GST control); with SPIB it was 1.12 fold enrichment (6-mer frequency, TF over GST control); in the experiment with ELK3, 1.18 fold enrichment (6-mer frequency, TF over GST control); with FEV, 1.19 fold enrichment (6-mer frequency, TF over GST control); in the experiment with ETV5 it was 1.22 fold enrichment (6-mer frequency, TF over GST control); with SPIC, 1.1 fold enrichment (6-mer frequency, TF over GST control). In addition, the binding signal is 1.25 fold enrichment (6-mer frequency, TF over GST control) with ELF4; 1.31 fold enrichment (6-mer frequency, TF over GST control) with ELK4; 1.25 fold enrichment (6-mer frequency, TF over GST control) with ETV2; 1.2 fold enrichment (6-mer frequency, TF over GST control) with ELF3; 1.16 fold enrichment (6-mer frequency, TF over GST control) in the experiment with ETV1.
Regarding TACGTC, the binding signal was 1.19 fold enrichment (6-mer frequency, TF over GST control) with FLI1; 1.16 fold enrichment (6-mer frequency, TF over GST control) in the experiment with ELK1; 1.13 fold enrichment (6-mer frequency, TF over GST control) with GABPA; 1.16 fold enrichment (6-mer frequency, TF over GST control) with ERG; 1.13 fold enrichment (6-mer frequency, TF over GST control) with ELF1; 1.25 fold enrichment (6-mer frequency, TF over GST control) in the experiment with EHF. Also, the binding signal with SPI1 is 1.12 fold enrichment (6-mer frequency, TF over GST control); with SPIB, 1.31 fold enrichment (6-mer frequency, TF over GST control); in the experiment with ELK3, 1.21 fold enrichment (6-mer frequency, TF over GST control); with FEV, 1.24 fold enrichment (6-mer frequency, TF over GST control); with ETV5, 1.13 fold enrichment (6-mer frequency, TF over GST control); with SPIC, 1.03 fold enrichment (6-mer frequency, TF over GST control). Also, the binding signal in the experiment with ELF4 is 1.16 fold enrichment (6-mer frequency, TF over GST control); in the experiment with ELK4 it was 1.14 fold enrichment (6-mer frequency, TF over GST control); with ETV2, 1.02 fold enrichment (6-mer frequency, TF over GST control); with ELF3, 1.02 fold enrichment (6-mer frequency, TF over GST control); in the experiment with CRX, 1 fold enrichment (6-mer frequency, TF over GST control); in the experiment with ETV1 it was 1.24 fold enrichment (6-mer frequency, TF over GST control).
